Source: PubChem BioAssay
Shown are actives, neighbours in structure and some others; about 7.9% of the full set was active somewhere.
HCMV inh – human cytomegalovirus inhibition. HFF cells, HCMV-luciferase reporter, 72 h; stronger effect = lower value. activity change, negative = inhibition, % at 57.5 µM. actives 4.5% (n = 410,000). AID 1259415; in the data active = activity change below about -60%; inconclusive = no clear call, values can overlap the other calls; inactive = above about -39%
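Steps: HFFs plated, 16 h 37C; compounds added; HCMV-luciferase added to MOI 1 PFU/cell; 72 h 37C; OneGlo reagent, 5 min room temperature; luminescence read, normalized to controls.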
Marburg entry inh – Marburg virus entry inhibition | Marburg virus pseudotyped entry inhibition, cell reporter | Potency, µM (highest dose often 37.8 µM), for the others: top-dose activity change, negative = inhibition, actives largely listed as inhibitors | actives 1.8% (n = 300,000) | AID 540276; calls by dose curve; tested in HEK293 cells; also: potency is read from the fitted curve at half-maximal effect
HCV inhibitor – inhibitors of hepatitis C virus infection; Potency, µM (highest dose often 41.8 µM), for inactives: at the highest dose activity change, negative = inhibition, usual class: inhibitors; actives 3.4% (n = 340,000); Huh7.5.1 HCVcc-Cre infection, luciferase reporter, 44 h; active = well fitted inhibition curve with a large enough effect; inconclusive = small, poorly fitted or top-dose-only effect, or another doubt; inactive = no such curve, though single readings can be large or run the other way; also: potency is read from the fitted curve at half-maximal effect
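After 44 h co-culture of compound, cells and HCVcc-Cre (~0.5 moi), substrate is added for 15 min at room temperature and luciferase measured over 15 sec. Cells were seeded at 1,000/well and pre-cultured 4 h.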
FMDV inh – antivirals against foot and mouth disease virus. actives 1.2% (n = 410,000). Potency, µM (doses to about 57.9 µM), without a hit: at the highest dose activity change, negative = inhibition, most hits filed as inhibitors. FMDV antiviral cell-based qHTS; calls by dose curve; tested in HEK293T cells; also: read-out not given here; potency is read from the fitted curve at half-maximal effect; nearly all actives have a fitted effect of over 45% in size
LASV entry inh – blocks Lassa virus binding to or entry into cells | Lassa virus pseudotype entry inhibition, cell reporter | actives 1.2% (n = 300,000) | Potency, µM (highest dose often 37.9 µM), inactives show at the top dose activity change, negative = inhibition, actives largely listed as inhibitors | AID 540256; calls by dose curve; tested in HEK293 cells; also: potency is read from the fitted curve at half-maximal effect; nearly all actives have a fitted effect of over 50% in size
Active calls of the source: *; ? = inconclusive; nt = no result shown; ! = not confirmed by another sample; [ ] = dose if it differs, or a comment. % is scaled to controls: 0 for no effect and ±100 for the full control effect.

SMILES	HCMV inh	Marburg entry inh	HCV inhibitor	FMDV inh	LASV entry inh
Clc1ccc(Cn2cnc3ccccc32)cc1	-70.3*	?	?	?	-24.9%[46.1 µM]
O=C(Nc1ccccc1OCc1ccccc1)c1ccccc1Br	0.8	nt	11.2µM*	-8.9%	nt
O=C(COc1cc2oc(=O)c3c(c2cc1Cl)CCC3)N1C[C@H]2C[C@@H](C1)c1cccc(=O)n1C2	-36.7	nt	-4.9%	0.3%	nt
CCOC(=O)NNC(=O)CCn1c2c(c3ccccc31)CCCC2	-89.4*	nt	?	-5.5%	nt
COc1ccc(OC)c(-c2nn(-c3ccccc3)cc2C(=O)NCC(c2ccco2)N2CCCC2)c1 (stereo not given)	-32.5	nt	-16.5%	-8.4%	nt
COc1ccc2[nH]c3c(c2c1)CCN1C(=O)C(CC(=O)NCCc2ccccn2)C[C@H](C(=O)N2CCCCC2)[C@@]31CCc1ccccc1 (stereo not given in full)	-7.0	-2.9%	7.94µM*	6.8%	nt
Brc1ccccc1OCCCCn1cnc2ccccc21	-60.2*	?	10µM*	-25.1%	?
C[C@H]1[C@@H](NC(=O)NCc2ccccc2)CC[C@@]23CCCN2C(=O)CCC[C@@H]13	-37.7	nt	nt	nt	nt
Cc1cc(Cl)ccc1OCC(=O)N1CCCN(C(=O)COc2ccc(Cl)cc2C)CC1	-26.2	14.6µM*	?	?	?
COc1cc(/C=N/NS(=O)(=O)c2ccc(C)cc2)ccc1OCc1ccc(C(=O)O)cc1	2.1	?	13.5%	-36.9%	6.31µM*
COc1cc(CC(=O)Nc2ccc(Cl)c(C(F)(F)F)c2)cc(OC)c1OC	-22.6	?	?	?	?
Cn1c(/C(C#N)=C/C2CC=CCC2)nc2ccccc21 (stereo not given)	-15.8	-28.5%	5.3%	nt	-21.6%
Fc1ccc(CSc2ncnc3ccccc23)cc1	-67.5*	?	2.8%	3.1%	-20.4%
COc1ccc(-c2cc(C(F)(F)F)nc(SCC(=O)Nc3ccc(O)cc3)n2)cc1OC	-19.9	?	nt	-9.3%	-3.3%[46.1 µM]
COC(=O)[C@]12CCCCC=C1N(Cc1ccco1)C(=O)[C@H](CC(=O)NCc1cccs1)C2	5.1	nt	nt	-14.6%	nt
O=C1Nc2ccccc2/C1=C\C(=O)c1ccccc1	-30.4	nt	16.9%	31.6µM*	nt
CCN1CCN(/C=N/c2nc3c(s2)CCCC3)CC1	-68.9*	5.8µM*	?	nt	?
CCN1CCN(Cc2ccc(NC(=O)c3ccc(C)c(NC(=O)c4cccc5[nH]ccc45)c3)cc2C(F)(F)F)CC1	-98.7*!	nt	8.5%	17.8µM*!	nt
COc1ccc(Cn2cccc(NC(=O)Nc3cccc(OC)c3)c2=O)cc1	0.0	nt	14.1µM*	?	nt
COCCN1C(=O)NC(c2cccc(F)c2)C(C(=O)OC)=C1C (stereo not given)	nt	1.2%[14.2 µM]	nt	nt	nt
Cc1cnc(C(=O)OC(C)C(=O)NCc2ccccc2)cn1 (stereo not given)	-5.9	-0.3%	25.6%	-2.4%	-8.5%[46.1 µM]
O=S(=O)(Nc1cccc(-c2ccc(N3CCOCC3)nn2)c1)c1ccc(F)cc1F	64.5	nt	nt	27.6%	17.3%[46.1 µM]
Cc1ccc(NC2=Nc3ccccc3CS2)cc1	-2.6	10µM*	-12.3%	-28.2%	?
CCOC(=O)c1ccc(-c2ccc(N3C(c4cccc(OC)c4)=Cc4ccc(F)cc4C3CC(C)=O)cc2)cc1F (stereo not given)	-18.9	nt	nt	-25.0%	nt
O=C(C1CCCCC1)N1CCN(c2nc(-c3ccc(F)cc3)cs2)CC1	-60.2*	-10.2%[46.1 µM]	?	?	-3.4%
SMILES	HCMV inh	Marburg entry inh	HCV inhibitor	FMDV inh	LASV entry inh
C[C@]12c3[nH]c4cc(-c5ccco5)ccc4c3CCN1C(=O)[C@@H](CC(=O)NCC13CC4CC(CC(C4)C1)C3)C[C@@H]2C(=O)N1CCOCC1	-29.4	nt	25.1µM*	?	nt
CC(C)c1ccc(N2C(=O)NC(=O)/C(=C\C=C\c3ccco3)C2=O)cc1	-95.3*	?	?	?	?
C[C@@H](c1ccccc1)N1C[C@H]2CCCN2c2cc(Br)ccc2S1(=O)=O	-12.9	nt	11.2µM*	-14.1%	?
COc1cccc(C(=O)NC2CCCc3ccccc32)c1 (stereo not given)	26.2	-4.5%	-6.1%	31.7%	16.8%
COc1cccc(NC(=O)CNC(=O)Cn2c(C)cc3ccccc3c2=O)c1	4.6	?	nt	-5.2%	-1.7%[46.1 µM]
COc1ccc2c(c1)cc1c(=O)n(CC(=O)NCc3ccco3)nc(C)n12	1.1	?	nt	7.2%	nt
C=CCCC1CN(Cc2ccc(OC)cc2)S(=O)(=O)c2c(Oc3ccc(OC)cc3)cccc2O1 (stereo not given)	-9.1	nt	nt	nt	nt
Cc1cccc(CSCc2ccc(C(=O)NC(C)C)o2)c1	6.6	nt	12.6µM*	?	nt
COc1cc(C(CC(=O)Nc2cc(C)ccc2C)N2Cc3ccccc3C2=O)cc(OC)c1OC (stereo not given)	28.1	nt	nt	25.2%	-18.8%[46.1 µM]
